Data taken from the supplement of paper PMC9694430.
Counter-ions that a name gives are not always drawn.

What was measured:
Assay in all cases: thermal shift delta Tm vs DMSO control; higher = stronger stabilization (binding)
Settings in all cases: 12.5 µM; protein concentration 2 µM
LOC_OS01G57100-cb003 = system: LOC_OS01G57100-cb003
How it was run: (§1)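 Rice kinase domain constructs, made in E. coli and purified, were placed in 96-well plates at 2 μM in 19.5 μl of 100 mM potassium phosphate pH 7.5, 150 mM NaCl, 10% glycerol and 5 × SYPRO Orange, with compound in DMSO. A temperature ramp from 25°C to 95°C at 0.05°C/s was used for differential scanning fluorimetry. The melting temperature shift is a triplicate mean compared with DMSO-only protein, derived from Boltzmann fits.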

LOC_OS01G60330-cb001 = system: LOC_OS01G60330-cb001
How it was run: as §1

LOC_OS01G60700-cb002 = system: LOC_OS01G60700-cb002
How it was run: as §1

LOC_OS01G63280-cb003 = system: LOC_OS01G63280-cb003
How it was run: as §1

LOC_OS01G67340-cb003 = system: LOC_OS01G67340-cb003
How it was run: as §1

LOC_OS01G70970-cb002 = system: LOC_OS01G70970-cb002
How it was run: as §1

LOC_OS02G07810-cb001 = system: LOC_OS02G07810-cb001
How it was run: as §1

LOC_OS02G08530-cb003 = system: LOC_OS02G08530-cb003
How it was run: as §1

LOC_OS02G14120-cb001 = system: LOC_OS02G14120-cb001
How it was run: as §1

LOC_OS02G17970-cb001 = system: LOC_OS02G17970-cb001
How it was run: as §1

LOC_OS02G45750-cb003 = system: LOC_OS02G45750-cb003
How it was run: as §1

LOC_OS02G54510-cb004 = system: LOC_OS02G54510-cb004
How it was run: as §1

LOC_OS03G04050-cb001 = system: LOC_OS03G04050-cb001
How it was run: as §1

LOC_OS03G12390-cb001 = system: LOC_OS03G12390-cb001
How it was run: as §1

LOC_OS03G27990-cb004 = system: LOC_OS03G27990-cb004
How it was run: as §1

LOC_OS03G50450-cb001 = system: LOC_OS03G50450-cb001
How it was run: as §1

LOC_OS03G50810-cb003 = system: LOC_OS03G50810-cb003
How it was run: as §1

LOC_OS04G35114-cb001 = system: LOC_OS04G35114-cb001
How it was run: as §1

LOC_OS04G38480-cb003 = system: T1, LOC_OS04G38480-cb003
T1 sequence (whole entry): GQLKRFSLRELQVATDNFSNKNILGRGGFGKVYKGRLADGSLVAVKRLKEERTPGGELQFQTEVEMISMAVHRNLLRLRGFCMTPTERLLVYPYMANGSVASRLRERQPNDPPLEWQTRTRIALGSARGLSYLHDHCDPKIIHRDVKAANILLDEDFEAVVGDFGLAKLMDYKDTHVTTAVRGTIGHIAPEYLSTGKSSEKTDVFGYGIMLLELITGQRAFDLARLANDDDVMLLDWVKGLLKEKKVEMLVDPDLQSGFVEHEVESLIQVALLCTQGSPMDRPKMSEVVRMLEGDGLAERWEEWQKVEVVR
How it was run: as §1

LOC_OS04G41100-cb001 = system: T2, LOC_OS04G41100-cb001
T2 sequence (whole entry): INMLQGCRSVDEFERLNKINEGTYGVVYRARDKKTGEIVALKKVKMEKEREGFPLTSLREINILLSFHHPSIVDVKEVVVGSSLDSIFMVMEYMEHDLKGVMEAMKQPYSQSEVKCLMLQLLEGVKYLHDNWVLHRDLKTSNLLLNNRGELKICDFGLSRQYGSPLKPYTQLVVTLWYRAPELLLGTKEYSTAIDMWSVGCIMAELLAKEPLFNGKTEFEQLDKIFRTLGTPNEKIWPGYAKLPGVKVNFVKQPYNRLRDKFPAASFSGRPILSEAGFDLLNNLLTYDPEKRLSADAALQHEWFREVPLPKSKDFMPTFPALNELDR
How it was run: as §1
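Note: purified Escherichia coli-expressed rice kinase domain construct.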

Compound	thermal shift delta Tm (LOC_OS01G57100-cb003) [°C]	thermal shift delta Tm (LOC_OS01G60330-cb001) [°C]	thermal shift delta Tm (LOC_OS01G60700-cb002) [°C]	thermal shift delta Tm (LOC_OS01G63280-cb003) [°C]	thermal shift delta Tm (LOC_OS01G67340-cb003) [°C]	thermal shift delta Tm (LOC_OS01G70970-cb002) [°C]	thermal shift delta Tm (LOC_OS02G07810-cb001) [°C]	thermal shift delta Tm (LOC_OS02G08530-cb003) [°C]	thermal shift delta Tm (LOC_OS02G14120-cb001) [°C]	thermal shift delta Tm (LOC_OS02G17970-cb001) [°C]	thermal shift delta Tm (LOC_OS02G45750-cb003) [°C]	thermal shift delta Tm (LOC_OS02G54510-cb004) [°C]	thermal shift delta Tm (LOC_OS03G04050-cb001) [°C]	thermal shift delta Tm (LOC_OS03G12390-cb001) [°C]	thermal shift delta Tm (LOC_OS03G27990-cb004) [°C]	thermal shift delta Tm (LOC_OS03G50450-cb001) [°C]	thermal shift delta Tm (LOC_OS03G50810-cb003) [°C]	thermal shift delta Tm (LOC_OS04G35114-cb001) [°C]	thermal shift delta Tm (LOC_OS04G38480-cb003) [°C]	thermal shift delta Tm (LOC_OS04G41100-cb001) [°C]
Cc1cc(O)c(-c2ccc([C@@H](C)CN)cc2)c2c1[nH]c(=O)c1sccc12 [OTS514 hydrochloride]	-0.04	2.08	1.5	0.46	0.86	0.57	0.41	1.3	4.21	1.52	0.87	1.1	0.44	0.55	0.52	0.04	0.85	1.39	1.65	3.58
CC[C@@H](N)CNc1ccnc(-c2cc(-c3cnn(C)c3)ccc2O)n1	0.71	0.32	-0.42	0.05	1.83	0.65	-0.8	2.73	4.11	0.54	2.91	-0.17	0.27	0.67	0.75	0.74	1.49	6.46	1.41	2.6
c1nc2c(NC3CCCCC3)nc(Nc3ccc(N4CCOCC4)cc3)nc2[nH]1 [Reversine]	0.27	11.7	1.27	1.53	3.68	7.39	-0.13	4.69	7.96	0.48	8.28	4.92	0.32	9.58	5.33	9.57	5.17	6.36	3.21	0.65
COc1cc(OC)c(C=C2C(=O)Nc3ccccc32)c(OC)c1	1.44	0.76	0.97	-0.13	0.36	0.32	0.32	0.7	0.94	0.65	-0.14	0.07	-0.08	-0.35	0.05	-0.29	-0.06	0.7	0.58	0.2
O=C1NC(=O)/C(=C/c2ccc(-c3ccc(F)cc3O)o2)S1	4.13	9.64	1.12	23.4	5.05	4.18	2.79	1.57	2.56	1.7	2.33	0.67	1.72	5.37	1.51	3.59	2.55	4.85	4.16	1.17
COc1cc(Nc2c(C#N)cnc3cc(OCCCN4CCN(C)CC4)c(OC)cc23)c(Cl)cc1Cl [Bosutinib (SKI-606)]	0.91	1.47	0.95	-0.23	-0.85	0.24	0.38	0.38	0.1	-0.22	0.12	0.16	0.26	0.07	0.12	-0.11	-0.09	0.86	1.14	0.53
FC(F)(F)c1ccc(CNc2ccc(Cc3c[nH]c4ncc(Cl)cc34)cn2)cn1 [Pexidartinib (PLX3397)]	1.87	3.92	0.67	2.9	3.78	2.89	1.03	3.22	9.87	2.01	6.87	0.69	0.27	2.08	0.52	0.54	1.63	9.82	4.16	0.51
CN(C)C/C=C/C(=O)Nc1cc2c(Nc3ccc(F)c(Cl)c3)ncnc2cc1O[C@H]1CCOC1 [Afatinib (BIBW2992) Dimaleate]	0.18	1.16	1.57	1	0.71	-0.12	0.8	1.12	2.75	1.68	1.42	0.08	0.35	2.3	1.68	0.41	1.38	5.35	2.08	0.45
C[C@@H]1CN(C(=O)c2ccc(NC(=O)c3cc(O[C@H](C)c4c(Cl)ccc(F)c4Cl)c(N)nn3)cc2)C[C@H](C)N1 [Ensartinib (X-396)]	4.79	-0.22	0.66	-0.05	7.25	0.84	0.09	2.29	12	0.57	6.54	3.48	-0.25	2.86	0.07	0.15	5	8.12	5.86	0.2
NC1(Cc2ccc(Cl)cc2)CCN(c2ncnc3[nH]ccc23)CC1	2.25	2.06	0.71	0.51	0.58	0.53	0.47	1.24	1.88	0.79	0.79	0.26	0.46	1.47	0.26	0.97	0.62	0.68	0.64	0.33
CCS(=O)(=O)N1CC(CC#N)(n2cc(-c3ncnc4[nH]ccc34)cn2)C1	2.25	0.75	1.26	1.3	0.81	0.39	0.37	1.89	4.11	0.86	2.13	1.15	0.77	1.62	0.66	1.09	0.62	1.29	0.44	0.43
CNc1nc(Nc2cnn([C@H]3CCN(C4COC4)C[C@@H]3F)c2Cl)ncc1C(F)(F)F	0.76	2.09	0.99	0.1	0.67	1.35	0.49	2.55	2.26	0.35	10.5	0.35	0.37	9.14	2.39	5.54	4.12	4.01	3.09	0.6
